Assay outcomes (PubChem BioAssay)
Sampled rows, rich in hits. Any-hit rate of the full collection: about 1.1%.
HTR5A ag ctr – counter-screen for OPRM1-OPRD1 agonists: human HTR5A agonism | P47898 | HTR5A agonist assay, luminescence, cell-based | activation, % at 9.3 µM | 0.61% of 340,000 active; in the data active = activation mostly above about 9.5%, no sharp cut-off; inactive = mostly below about 7.6%;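 note: 0% = cells with vehicle only and 100% = reference agonist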
Target sequence (P47898 whole entry, looked up): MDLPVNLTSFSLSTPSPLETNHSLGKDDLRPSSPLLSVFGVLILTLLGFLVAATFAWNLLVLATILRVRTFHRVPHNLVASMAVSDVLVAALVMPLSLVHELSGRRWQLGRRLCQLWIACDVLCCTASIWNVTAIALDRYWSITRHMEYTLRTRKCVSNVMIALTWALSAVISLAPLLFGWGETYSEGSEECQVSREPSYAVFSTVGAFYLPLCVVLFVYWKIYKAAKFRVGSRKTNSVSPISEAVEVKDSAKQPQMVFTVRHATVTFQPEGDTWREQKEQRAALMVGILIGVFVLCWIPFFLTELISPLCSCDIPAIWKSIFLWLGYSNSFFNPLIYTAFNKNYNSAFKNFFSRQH
HTR5A inv ag – HTR5A inverse agonism, opioid heterodimer counter-screen | HTR5A cell line, luminescence | 0.083% of 340,000 active | AID 504634 | inhibition, % at 9.3 µM; in the data active = inhibition mostly above about 23%, no sharp cut-off; inactive = mostly below about 18%;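 note: 0% = cells with DMSO and 100% = no-cell wells with DMSO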
MOR-DOR ag – OPRM1-OPRD1 heterodimerization agonism | AID 504326 | activation, % at 9.3 µM | cells, luminescence | 0.3% of 340,000 active; in the data active = activation above about 18%;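 note: 0% = vehicle-treated cells and 100% = reference agonist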
MOR-DOR inv ag – inverse agonist of human OPRM1-OPRD1 heterodimerization | cell-based MOR-DOR heterodimer luminescence, inverse agonism | inhibition, % at 9.3 µM | 0.21% of 340,000 active | AID 504357; in the data active = inhibition above about 22%, passing the limit was not always enough;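 note: 0% = cells with DMSO and 100% = wells without cells with DMSO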
Numbers without * were called inactive.

SMILES | HTR5A ag ctr | HTR5A inv ag | MOR-DOR ag | MOR-DOR inv ag
CC1CCCC(C)N1C(=O)COC(=O)C12CC3CC(CC(Cl)(C3)C1)C2 (stereo not drawn) | -3 | 13 | 3 | -17
COc1cc(/C=N/NC(=O)c2cc3c(ccc4ccccc43)o2)cc(OC)c1O | 11* | -43 | 9 | -48
C=CCc1cccc2cc(C(=O)N3CCOCC3)c(=O)oc12 | 8 | -31 | -2 | 11
CNC(=O)c1sc(-c2ccccc2)nc1C | 1 | 24 | -1 | 3
CC(Oc1ccccc1F)C(=O)Nc1ccc2ccccc2c1 (stereo not drawn) | 11* | -16 | 1 | -5
Cc1ccc(S(=O)(=O)Nc2nc(C)c(C(=O)N/N=C/c3ccccc3)s2)cc1 | 13* | -9 | -2 | 9
O=C(CCSc1ccc(Cl)cc1)NN=C1CCCCCC1 | 7 | -18 | -3 | 18
O=C(CN1CCN(CCC(=O)Nc2ccccc2F)CC1)Nc1ccc(Cl)cc1 | 13* | -29 | -2 | 10
N#CCCNS(=O)(=O)c1ccc(C(=O)OCC2CCCCC2)cc1 | 12* | 1 | 7 | -60
Cc1cccc(C(=O)NNC(=O)c2ccccc2C)c1 | 2 | 15 | 2 | -14
O=C1C(=O)N(CCS(=O)(=O)c2ccccc2)c2ccc(Cl)cc21 | 1 | -2 | -1 | 3
COc1ccc(NC(=O)Nc2cccc3c2O[C@H](CN(C)S(=O)(=O)c2c(C)noc2C)[C@@H](C)CN([C@H](C)CO)C3=O)cc1 | 10* | -39 | -1 | 4
COc1ccc(C(=O)NCCS(=O)(=O)NC2CCCC2)cc1 | 0 | 0 | -2 | 13
COc1ccccc1C1NC(=O)CCC1[N+](=O)[O-] (stereo not drawn) | 0 | -2 | -2 | 9
CC1(C)C(c2ccccc2)=NC(c2ccccc2)N1O (stereo not drawn) | -3 | -23 | -4 | 18
O=C1CCc2cc(S(=O)(=O)N3CCN(c4cccc(C(F)(F)F)c4)CC3)ccc2N1 | 13* | -28 | 25* | -126
CC(=O)NCCNC(=O)c1ccc(Cn2c(=O)[nH]c3ccsc3c2=O)cc1 | 3 | -10 | -2 | 8
COC(=O)c1cc(CSc2nnc(NC3CCCCC3)s2)oc1C | 11* | -34 | 6 | -32
O=C1N/C(=C\c2ccc(O)cc2)C(=O)c2ccccc21 | 12* | 18 | 6 | -33
COc1ccccc1C(=O)N/C(=C\c1cn(C)c2ccccc12)C(=O)N1CCOCC1 | 11* | 16 | -3 | 14
Cn1c(O)c(C2=c3ccccc3=NC2=O)[nH]c1=S | 7 | -5 | 2 | -12
CCOc1ccc(NC(=O)c2cc(OC)nc3ccccc23)cc1 | 12* | -46 | -1 | 4
CCOC(=O)C1CCCN(CCC(=O)Nc2cc(C)cc(C)c2)C1 (stereo not drawn) | 10* | -25 | -3 | 13
CCOc1ccccc1NC(=O)COC(=O)CC(C)(C)CC1=NS(=O)(=O)c2ccccc2N1 | 5 | -19 | -2 | 8
O=S(=O)(c1ccc(Cl)cc1)N(CCCN1CCOCC1)Cc1cccs1 | 11* | 6 | -3 | 13
SMILES | HTR5A ag ctr | HTR5A inv ag | MOR-DOR ag | MOR-DOR inv ag
CCCc1nc2ccccc2c(=O)n1N | -1 | -5 | -1 | 4
Cc1cc(C)n2nc(SCC(=O)NC(=O)c3ccccc3)nc2n1 | -2 | 9 | -4 | 21
Cn1cccc1Cc1nnc(SCC(=O)NC2CCCC2)n1-c1ccc(F)cc1 | 1 | -4 | -2 | 12
CC(C)n1cnc2c(Nc3ccc(C(=O)O)cc3)nc(Cl)nc21 | 3 | -8 | -2 | 12
COc1ccccc1NC(=O)CSc1nncn1N | 13* | -2 | -2 | 10
C[C@H](C[C@H](O)[C@H]1OC1(C)C)C1=C2C[C@H](O)C3[C@@]4(C)CCC(=O)C(C)(C)C4CC[C@]3(C)[C@@]2(C)CC1 (stereo partly drawn) | 2 | -5 | 12 | -72
CC(C)NCC(O)COc1ccc(Br)cc1 (stereo not drawn) | 12* | -34 | 1 | -8
O=C(COc1ccccc1)N/N=C/c1ccc(O[C@@H]2O[C@H](CO)[C@@H](O)[C@H](O)[C@H]2O)cc1 | 13* | 4 | -2 | 11
Cc1ccc(-c2nnn(CC(=O)N(CC3CCCO3)C(C(=O)NC3CCCC3)c3ccc(O)cc3)n2)o1 (stereo not drawn) | 9.4* | -27 | -1 | 3
Cc1cccc(NC(=O)c2cc(NC(=O)c3ccco3)ccc2N2CCCCC2)c1 | 2 | -19 | -2 | 9
N/C(Cc1ccc(Cl)cc1)=N\OC(=O)c1ccccc1 | 5 | 4 | 2 | -9
CCOc1ccc2[nH]cc(S(=O)(=O)c3ccc(Cl)cc3)c(=O)c2c1 | 4 | -12 | 1 | -8
CCOC(=O)N1CCN(C(=O)c2cnsn2)CC1 | 1 | -17 | -3 | 16
Cc1c(OC(C)C(=O)NCCCN2CCOCC2)ccc2c1oc(=O)c1ccccc12 (stereo not drawn) | 3 | 8 | -4 | 18
CCN(CC)c1ccc(/C=N/N2CCN(Cc3ccc(Cl)cc3)CC2)c(O)c1 | 13* | -39 | -2 | 13
COc1ccc(CNC(=O)c2cc(=O)c3cc(C)c(C)cc3o2)cc1 | 10* | -36 | -2 | 9
COc1cccc(CNC(=O)C2CCN(c3nnc(N4CCCC4=O)s3)CC2)c1 | 13* | -8 | -1 | 5
Cc1csc(Cn2c(CN(C)C)nc3ccccc3c2=O)n1 | -1 | 5 | -1 | 8
Cc1ccc(-c2nc(NC(=O)c3nn(C)cc3[N+](=O)[O-])sc2C)cc1 | -1 | -3 | 0 | 1
O=C(Cc1ccccc1Cl)c1ccccc1 | 3 | -9 | -1 | 8
CC(NC(=O)Nc1ccccc1C(F)(F)F)C1CCCO1 (stereo not drawn) | 1 | -7 | -1 | 8
COc1ccc(N2CCN(C(=O)c3ccc(CNS(=O)(=O)c4ccc(C)cc4)cc3)CC2)cc1 | 1 | 1 | 0 | -1
O=C(/C=C/c1ccc2c(c1)OCO2)c1ccc(O)cc1O | 2 | -7 | 3 | -18
NCCc1c(-c2ccccc2)n(-c2ccccc2)c2ccccc12 | 14* | -10 | 8 | -42
O=C(CSc1nnc(-c2ccccc2)n1-c1ccc(Cl)cc1)N/N=C/c1ccccc1C(=O)O | 12* | -15 | 1 | -5
CCC(=O)Nc1cccc(SC)c1 | 13* | 15 | 3 | -17
CC(=O)c1cccc(NS(=O)(=O)c2ccc(NC(=O)N3CCCCC3)cc2)c1 | 11* | -5 | -1 | 4
Cc1ccc(NC(=O)COc2cccc3c2OC(C)(C)C3)c(O)c1 | 13* | -45 | -3 | 10
c1ccc2c(c1)CCN(c1ncnc3c1[nH]c1ccccc13)C2 | 9 | -16 | 52* | -324
